Measured values taken from article PMC5540273 (PLoS ONE, 2017).

system: DYRK1B; conditions: concentration: 1 μM, replicates: in singlicate; n = 1
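Also: KINOMEscan kinase panel screen.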

| Structure (SMILES) | %Inh [%] |
| --- | --- |
| CNC(=O)c1ccccc1Nc1nc(Nc2ccc(N3CCOCC3)cc2)ncc1Cl.Cl [GSK1576028] | 100 |
| COc1ccc(Nc2nccc(NCCNC(=O)c3cc4ccccc4s3)n2)cc1 [GSK1379896] | 0 |
| COc1cc(Nc2nccc(-c3c(-c4cccc(NC(=O)c5c(F)cccc5F)c4)nn4ccccc34)n2)cc(OC)c1OC [GSK323521] | 0 |
| Cc1ccc(C(=O)N2CC[C@@H](O)C2)cc1-n1c(C)cc(OCc2ccc(F)cc2F)c(Br)c1=O | 0 |
| Cc1ccc(S(=O)(=O)Nc2ccc(Nc3nccc(Nc4cccc5[nH]ncc45)n3)cc2)cc1 [GSK581271] | 0 |
| COc1cc2c(cc1OCCN1CCNCC1)ncc1c3ccc(C#N)cc3[nH]c21 | 63 |

system: DYRK2; conditions: concentration: 1 μM, replicates: in singlicate; n = 1

| Structure (SMILES) | %Inh [%] |
| --- | --- |
| CC(=O)N1CCN(c2ccc(Nc3nccc(-c4sc(C(C)C)nc4-c4cccc(NS(=O)(=O)c5cccc(Cl)c5)c4)n3)cn2)CC1 [GSK1660437] | 11 |
| CN(C)S(=O)(=O)c1cc(-c2ccc3nccc(-c4cccc(S(N)(=O)=O)c4)c3c2)cnc1N [GSK1669921] | 44 |
| O=C(NC1CCN(c2ccnc(Nc3ccc(F)cc3)n2)C1)c1cc2ccccc2s1 (stereo not shown) [GSK1379716] | 0 |
| Cn1cc(-c2ccc3c(c2)CCN3C(=O)Cc2cccc(Cl)c2)c2c(N)ncnc21 [GSK2606590] | 5 |
| FC(F)(F)c1ccc(/C=C/c2cncnc2Nc2ccc3[nH]c(Cc4ccccc4)nc3c2)cc1 [GW709199] | 0 |
| Cl.c1ccc(-c2ccc3c(Nc4ccc5[nH]ccc5c4)ccnc3c2)nc1 [GW440138] | 0 |
| c1ccc(-c2n[nH]cc2Nc2ccnc3ccccc23)nc1 [GW694077] | 90 |
| CC(C)c1nc(-c2cccc(NS(=O)(=O)c3c(F)cccc3F)c2F)c(-c2ccnc(Nc3ccc(N4CCOCC4)nc3)n2)s1 [GSK2008607] | 16 |
| COc1cc(Nc2nccc(N3CCC(NC(=O)c4cc5ccccc5s4)C3)n2)cc(OC)c1OC (stereo not shown) [GSK1379760] | 19 |
| COc1cc(Nc2ncc3c(C)nc(-c4cc5ccccc5[nH]4)n3n2)cc(OC)c1OC [GW869516] | 0 |
| Cn1cc(-c2[nH]c3cc(NC(=O)[C@H](N)C4CCCCC4)cc4c3c2C=NNC4=O)cn1 | 92.3 |
| COC(=O)Nc1nc2ccc(Oc3ccc(NC(=O)Nc4cc(C(F)(F)F)ccc4F)cc3)cc2n1C.Cl [GW692089] | 0 |
| CCS(=O)(=O)c1ccc(OC)c(Nc2nccc(-c3c(-c4cccc(NC(=O)c5c(F)cccc5F)c4)nn4ncccc34)n2)c1 [GSK326180] | 16 |
| CCn1c(-c2nonc2N)nc2c(C#CC(C)(C)O)nc(OC[C@H](N)c3ccccc3)cc21 [GSK943949] | 9 |
| CC(=O)Nc1nc2cnc(Nc3cc(NC(=O)c4cccc(C5(C#N)CC5)c4Cl)ccc3C)nc2s1 | 8 |
| COc1ccc(CNC(=O)NC2CCN(c3ccnc(Nc4ccc(F)cc4)n3)CC2)cc1 [GSK1379788] | 0 |
| O=C(O)C(F)(F)F.O=C(O)C(F)(F)F.O=c1[nH]ccc2nc(N[C@@H]3CCCNC3)nc(Nc3ccc(S(=O)(=O)N4CCOCC4)cc3)c12 [GSK2177277] | 59 |
| Cc1occc1-c1ncc(OC[C@@H](N)Cc2c[nH]c3ccccc23)cc1-c1ccc2[nH]nc(C)c2c1.O=C(O)C(F)(F)F [GSK682037] | 26 |
| CSc1cccc2c(-c3ccncn3)c(-c3ccc(F)cc3)nn12 [GW514786] | 12 |
| CN1CCN(Cc2cccc(-c3ccc4c(Nc5ccc(Oc6ccccc6)cc5)ccnc4c3)c2)CC1 [GW578342] | 0 |
| COc1cccc(NC(=O)NC2CCN(c3ccnc(Nc4cc(OC)c(OC)c(OC)c4)n3)C2)c1 (stereo not shown) [GSK1379763] | 4 |
| CN1CCN(CCCNc2nccc(-c3c(-c4ccc(F)cc4)nn4cc(C(F)(F)F)ccc34)n2)CC1 [GW621581] | 4 |
| COc1cc(Nc2nccc(N3CCC(NC(=O)Nc4cccc(C(C)=O)c4)C3)n2)cc(OC)c1OC (stereo not shown) [GSK1379753] | 21 |
| Cn1cc(-c2ccc3c(c2)CCN3C(=O)Cc2cccc(F)c2)c2c(N)ncnc21 [GSK2603358] | 4 |
| Clc1ccc(-c2nn3ncccc3c2-c2ccnc(Nc3ccc4c(c3)OCCO4)n2)cc1 [GW829116] | 0 |
